Experimental findings from PMC5540273 (PLoS ONE, 2017) are described below.
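Further: kd values determined as follow-up on hits from a single-replicate KINOMEscan panel screen.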

The subject of the first assay is T1, PIP5K2C.
T1 construct: gene PIP4K2C
The term Kd denotes a measure of binding affinity in units of concentration. High values mean weaker binding, low ones tighter binding. For `CC(=O)c1c(C)c2cnc(Nc3ccn(C)n3)nc2n(C2CCCC2)c1=O`, the affinity, expressed as Kd, was 110 nM. For the molecule `CS(=O)(=O)Cc1ccc(Nc2nccc(-c3c(-c4cccc(NC(=O)C5CCCCC5)c4)nn4ncccc34)n2)cc1` [GSK350559], the Kd amounted to 60 nM.

`Nc1nccc(-c2c(-c3ccc(F)cc3)ncn2C2CCN(Cc3ccccc3)CC2)n1` [SB-219980]: the Kd came out at 93 nM.

The subject of another assay is PRKD3.
Molecule `COC(=O)C(Cc1ccccc1)NC(=O)NC1CCN(c2ccnc(Nc3ccc(F)cc3)n2)C1` (centres unmarked) [GSK1379714] showed a Kd of over 10000 nM. The same measure, in the same setting: the value for `CS(=O)(=O)CCNCc1nc(-c2ccc3ncnc(Nc4ccc(OCc5ccccc5)c(Cl)c4)c3c2)cs1.Cl` [GW582764] was over 10000 nM; that for `FC(F)(F)c1ccccc1-c1cc(-c2c[nH]nc2-c2ccccn2)ccn1` [GW679396] was over 10000 nM. Molecule `Cc1ccccc1-c1cc(-c2c[nH]nc2-c2ccccn2)ccn1` [GW680061] had a Kd of over 10000 nM.

Regarding `COc1cccc(C2=C(Nc3cc(Cl)c(O)c(Cl)c3)C(=O)NC2=O)c1` [SB-390767], the Kd is over 10000 nM. Same read-out and setting: the value for `COc1ccc(Nc2nccc(N3CCC(NC(=O)c4cc5ccccc5s4)C3)n2)cc1` (centres unmarked) [GSK1379738] was over 10000 nM; that for `COc1ccc(Nc2nccc(-c3ccc(NC(=O)c4cc5cc(F)ccc5[nH]4)cc3)n2)cc1` [GSK1229496] was over 10000 nM.

In another assay the test system is PRKG2.
The molecule `Cn1cncc1C(=O)NC1CCN(c2ccnc(Nc3ccc(F)cc3)n2)C1` (centres unmarked) [GSK1379717] had a Kd of over 10000 nM. As to `Cn1cnc2c(N)ncnc21` [SKF-97623], the dissociation constant Kd is over 10000 nM. With `CNC(=O)c1ccc(C)c(-n2c(C)cc(OCc3ccc(F)cc3F)c(Br)c2=O)c1`, the Kd was over 10000 nM. As for `CNc1cc(-c2ccc3c(N)n[nH]c3c2)nc(N)n1` [GSK2224810], the affinity, expressed as Kd, was 39 nM. On the same count and under the same terms, the result for `Cc1c(Cn2c(C)c(C)n3c(=O)cc(N4CCOCC4)nc23)cccc1C(F)(F)F` [GSK2328680] reads over 10000 nM; that for `COc1ccc(Nc2nccc(N3CCC(NC(=O)C(C)c4ccc(Cl)cc4)C3)n2)cc1` (centres unmarked) [GSK1379735], over 10000 nM. `CC[C@@H]1CO[C@H](C(=O)Nc2ccccc2)CN1c1cc(-c2ccc3c(N)n[nH]c3c2)nc(NC)n1` [GSK2376236] displayed a Kd of 400 nM. Same read-out and setting: the result for `Cn1cncc1-c1cc2c(Nc3ccc(OCc4ccccc4)cc3)ncnc2cn1` [GW281179] reads 3300 nM; that for `NS(=O)(=O)c1cccc(N/C=C2\C(=O)Nc3ccc(S(=O)(=O)Cc4c(Cl)cccc4Cl)cc32)c1` [GSK398099], over 10000 nM.

In another assay the test system is RIOK1.
`CC(C)c1cc(-c2ccc3c(N)n[nH]c3c2)nc(N)n1` [GSK2250882] displayed a Kd of 580 nM. Same read-out and setting: the value for `CNc1cc(-c2ccc3c(N)n[nH]c3c2)nc(N)n1` [GSK2224810] was 1100 nM; that for `Nc1cccc(-c2ccc3c(N)n[nH]c3c2)n1` [GSK2192730] was 390 nM. Take `O=C(Nc1n[nH]c2cc(-c3ccsc3)ccc12)C1CC1` [SB-732932]: binding was characterised by a dissociation constant (Kd) of 180 nM.
